# Measured values as given in PubChem BioAssay (Tox21).
# Inconclusive results are not listed. Entries that show only a call come without a potency. A number with no mark means an inactive call. Activity calls are given as the source filed them. The call rests on the fitted dose curve; in most records, active means well fitted inhibition curve with a large enough effect in the repeat runs; inconclusive means weak or mixed curves; inactive means no such curve, though single readings can be large or run the other way.
# Molecular target: Cytochrome P450 2C9 (Homo sapiens) (UniProt P11712)
# Sequence (P11712 whole entry, looked up): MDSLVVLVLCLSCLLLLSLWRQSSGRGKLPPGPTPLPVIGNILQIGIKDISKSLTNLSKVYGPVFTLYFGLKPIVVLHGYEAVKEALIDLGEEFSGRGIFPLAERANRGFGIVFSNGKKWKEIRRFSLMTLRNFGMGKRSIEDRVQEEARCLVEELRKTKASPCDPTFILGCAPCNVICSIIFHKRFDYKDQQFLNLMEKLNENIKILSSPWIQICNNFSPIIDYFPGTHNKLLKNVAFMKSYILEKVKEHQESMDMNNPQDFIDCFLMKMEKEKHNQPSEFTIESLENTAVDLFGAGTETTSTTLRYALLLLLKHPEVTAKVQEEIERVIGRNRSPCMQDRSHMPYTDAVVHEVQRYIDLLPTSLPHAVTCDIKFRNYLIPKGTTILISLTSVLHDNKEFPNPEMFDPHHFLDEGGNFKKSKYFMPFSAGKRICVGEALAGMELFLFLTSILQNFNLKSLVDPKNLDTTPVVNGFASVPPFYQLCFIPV
# Assay: Cytochrome P450 Family 2 Subfamily C Member 9 (CYP2C9) small molecule antagonists: luciferase reporter qHTS assay (AID 1671198); further: nearly all actives have a fitted effect of over 50% in size
# Details: P450-Glo CYP2C9 enzyme assay, luciferin luminescence; series mostly up to 115 µM
# Text: U.S. Tox21 Program National Center for Advancing Translational Sciences [NCATS] U.S. Environmental Protection Agency [EPA] National Institutes of Environmental Health Sciences [NIEHS] National Toxicology Program [NTP] U.S. Food and Drug Administration [FDA] Tox21 Assay Overview: Cytochrome P450 (CYP) enzymes are membrane-bound hemeproteins that play a key role in metabolism of drugs and xenobiotics. Evaluation of the effect of chemicals on CYP isozymes is useful to minimize the adverse drug reactions and toxicities in drug development process. Tox21 chemicals were tested for their effect on CYP enzyme activities by using P450-Glo (TM) screening systems (Promega Corporation, Madison, WI). These systems provide a luminescent method containing proluciferin substrates and are converted to luciferin products by CYP isozymes. The luciferin products formed are detected with a luciferin detection reagent, and the amount of light produced is proportional to CYP activity. P450-Glo (TM) CYP2C9 screening system (Catalog. No. V9790) was used to detect the compounds that interfere in CYP2C9 activity.
# Tox21 Assay Protocol Summary: Two ul of enzyme-substrate mix was dispensed into medium binding white/solid 1536-well plates (Greiner Bio-One North America Inc., Monroe, NC) using a BioRaptr Flying Reagent Dispenser (FRD, Beckman Coulter, Brea, CA). […] The assay plates were incubated at room temperature for 10 min. Then 2 ul of NADPH regeneration solution was added to each well of the assay plates using an FRD and incubated at 37C for 1 h. The reaction was stopped by adding 4 ul of detection reagent using an FRD and after 20 min incubation at room temperature the luminescence signal was measured using a ViewLux plate reader (Perkin Elmer, Shelton, CT). Data were expressed as relative luminescence units.
# Potency means the concentration at half of the fitted maximal effect.
SMILES,Potency,"activity change, negative = inhibition"
CCCC(=O)OCCC(C)CCC=C(C)C (stereo not given),20 µM (active),
CN(C)CC/C=C1/c2ccccc2COc2ccc(CC(=O)O)cc21,inactive,
Cc1c(C(=O)c2c[nH]n(C)c2=O)ccc(S(C)(=O)=O)c1C1=NOCC1,12.9 µM (active),
COC(=O)/C=C\C(=O)O,inactive,
COc1cc2c(cc1OC)CN(C(=O)[C@H](C)N[C@@H](CCc1ccccc1)C(=O)O)[C@H](C(=O)O)C2,inactive,
CC(=O)O[C@H]1C[C@@H]2CC[C@@]1(C)C2(C)C,inactive,
O=Cc1ccccc1Cl,inactive,
CC(=O)CC(=O)Nc1ccc(C)cc1C,31.7 µM (active),
Nc1nnnn1-c1ccccc1,inactive,
Cc1ccc(N)cc1S(=O)(=O)O,63.3 µM (active),
O=C1OCCO1,inactive,
CC(C)CCOC(=O)c1ccccc1,inactive,
CC(C)Cn1cnc2c1c(=O)n(C)c(=O)n2C,inactive,
CCc1occc(=O)c1O,inactive,
CCCCOC(=O)[C@H](C)O,inactive,
c1ccc(B(c2ccccc2)c2ccccc2)cc1,31.7 µM (active),
CCOc1ccccc1OCC1CNCCO1 (stereo not given),inactive,
CC1=C(O)C(=O)C(C)O1 (stereo not given),inactive,
CCCCOCC(C)O (stereo not given),inactive,
Cc1ccc(C(=O)O)cc1[N+](=O)[O-],inactive,

SMILES,Potency,"activity change, negative = inhibition"
Cc1cccc(Cl)c1,inactive,
CCCCCCCCCOC(=O)CCCCC(=O)OCCCCCCC,inactive,
CCCCCCC1(C)CCC(=O)O1 (stereo not given),inactive,
N#CCC(=O)NN,inactive,
O=C(CN1CCNCC1)NC1CCCCC1,inactive,
CC(C)CO,inactive,
O=C1c2ccccc2C(=O)c2cc(Cl)ccc21,,-13.1% [at 10.5 µM]
C[C@@H](O)C(=O)O,inactive,
Cc1ccccc1C(N)=O,inactive,
O=C[O][Al]([O]C=O)[O]C=O,inactive,
O=C(O)CCCCCC(=O)O,inactive,
CC1=NN(c2ccc(S(=O)(=O)O)cc2)C(=O)C1,inactive,
CC(C)Nc1ccccc1,inactive,
CCCCCCCCCCCCCCCCCC#N,inactive,
Cc1ccnc(N)c1,inactive,
CCOc1cccc(N)c1,7.93 µM (active),
CCC(C(=O)OCCN1CCOC(c2ccccc2)C1C)c1ccccc1 (stereo not given),4.9 µM (active),
CC(=O)OCC(=O)Nc1cc(C#N)cc(NC(=O)COC(C)=O)c1Cl,inactive,
CC(=O)C(C)O (stereo not given),inactive,
O=C(O)[C@H](O)c1ccccc1,inactive,
